In the library only some 3.5% were active in any assay of this set; here they are far more common.
TEAD-YAP inh – TEAD-YAP interaction inhibition, primary screen, TEAD-YAP interaction inhibitor project, luminescence, HEK-TIYL cells; TEAD-Gal4/YAP UAS-luciferase luminescence; inhibition, % at 9.12 µM; 640,000 compounds, 1.4% hits; in the data active = inhibition above about 32%
MITF primary – MITF inhibitors, primary screen, biochemical, AlphaScreen, human. AlphaScreen MITF homodimerization, bead proximity signal. inhibition, % at 2.6 µM. Microphthalmia-associated transcription factor (Homo sapiens), O75030. 650,000 compounds, 0.91% hits; in the data active = inhibition above about 50%
Target sequence (O75030 whole entry, looked up): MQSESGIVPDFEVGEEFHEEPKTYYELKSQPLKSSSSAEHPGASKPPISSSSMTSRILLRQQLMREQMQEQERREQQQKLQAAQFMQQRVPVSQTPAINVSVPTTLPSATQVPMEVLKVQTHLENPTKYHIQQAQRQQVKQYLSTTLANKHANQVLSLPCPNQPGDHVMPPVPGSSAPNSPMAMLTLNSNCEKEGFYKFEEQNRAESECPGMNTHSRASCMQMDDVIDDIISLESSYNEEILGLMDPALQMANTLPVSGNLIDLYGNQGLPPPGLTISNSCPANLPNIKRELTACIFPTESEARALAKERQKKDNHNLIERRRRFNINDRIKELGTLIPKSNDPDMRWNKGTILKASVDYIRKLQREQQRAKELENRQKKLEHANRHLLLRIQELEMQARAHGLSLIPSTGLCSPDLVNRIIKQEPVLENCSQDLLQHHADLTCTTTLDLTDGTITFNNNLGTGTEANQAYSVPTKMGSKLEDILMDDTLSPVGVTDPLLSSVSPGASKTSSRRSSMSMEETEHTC
GPR151 ag – activators of human GPR151, primary screen, cell-based, PathHunter beta-arrestin, luminescence. AID 1508602, 2020. activation, % at 11.2 µM. G-protein coupled receptor 151 (Homo sapiens), Q8TDV0. PathHunter beta-arrestin GPR151 cells. 650,000 compounds, 1% hits; in the data active = activation above about 4.9%
FBW7 act – FBW7 E3 ligase activators, primary screen, biochemical, AlphaScreen, human | F-box/WD repeat-containing protein 7 (Homo sapiens), Q969H0 | AlphaScreen FBW7–phospho-cyclin E peptide binding, activator screen | normalized activity (activation), % at 26.1 µM | 650,000 compounds, 0.13% hits | AID 1259310, 2017; in the data active = normalized activity above about 1.9%;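 note: purified mutant Fbw7 with reduced substrate affinity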
MITF inh conf – MITF inhibitors, retest of hits, confirmation, biochemical, AlphaScreen, triplicate; shares compounds with MITF primary; AlphaScreen MITF homodimerization, biotin/His-MITF beads; inhibition, % at 2.6 µM; 4,700 compounds, 16% hits; AID 1259372, 2018;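 active = inhibition above a cutoff derived from the DMSO control wells, cut at about 28% in these data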;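 note: inhibitors lower the bead chemiluminescence by keeping MITF from dimerizing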
AlphaScreen DR – AlphaScreen optical interference compounds, dose response, counter-screen, biochemical, HTS; 480 compounds, 6% hits; IC50, µM; shares compounds with MITF primary; AlphaScreen optical interference counterscreen, cell-free; AID 1259373, 2018; call rule not given here
AS interf ctr – AlphaScreen optical interference compounds, counter-screen for MITF inhibitor project, biochemical, triplicate; inhibition, % at 2.6 µM; 4,700 compounds, 7.6% hits; shares compounds with MITF primary; AID 1259376, 2018; LysRS AlphaScreen counterscreen, signal interference;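 active = inhibition above a cutoff derived from the DMSO control wells, cut at about 30% in these data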
Large screens that a line does not name were inactive (follow-up assays come after a bar, where shown).

Cc1cccc(OCC(=O)N(C)CCc2ccccn2)c1	MITF primary 62 | MITF inh conf inactive | AS interf ctr inactive
COc1ccc(CN2CCN(Cc3ccco3)CC2)c(OC)c1OC	MITF primary 55 | MITF inh conf inactive | AS interf ctr inactive
COc1cc(C(=O)N2CCN(CC3CC=CCC3)CC2)cc(OC)c1OC (stereo not given)	none
Cc1cc(C)c(-c2csc(NC(=O)c3ccccc3[N+](=O)[O-])n2)c(C)c1	none
Cc1cccc(C)c1-n1c(SCc2ccccc2F)nc2c(sc(=S)n2CCc2ccccc2)c1=O	none
Cc1cccc(NCc2cccc([N+](=O)[O-])c2)c1	MITF primary 69 | MITF inh conf inactive | AS interf ctr inactive
CC1CCCC(N2CCN(Cc3ccco3)CC2)C1 (stereo not given)	MITF primary 73.7 | MITF inh conf inactive | AS interf ctr inactive
COCCN1COc2c(cc(Cl)c3cccnc23)C1	MITF primary 66 | MITF inh conf 48 | AS interf ctr 92
CCOC(=O)c1ccoc1CN1CCN(C/C=C/c2ccccc2)CC1	MITF primary 79 | MITF inh conf inactive | AS interf ctr inactive
COc1ccc(C2SCC(C(=O)O)N2C(C)=O)cc1OC (stereo not given)	MITF primary 51 | MITF inh conf inactive | AS interf ctr inactive
O=S(=O)(NCCc1ccccc1)c1c(F)cccc1F	none
Cc1ccccc1CN1CCN(C(=O)CCC2CCCC2)CC1	MITF primary 53.3 | MITF inh conf inactive | AS interf ctr inactive
COc1ccc(C(=O)NC(=S)Nc2cccc(OC)c2)cc1	none
COc1cc(CN2CCN(Cc3ccc(Cl)cc3)CC2)cc(OC)c1OC	MITF primary 78.0 | MITF inh conf inactive | AS interf ctr inactive
C=CCc1cc(OC)ccc1OCCCN1CCN(C)CC1	MITF primary 82 | MITF inh conf inactive | AS interf ctr inactive
O=C(CCCC(=O)c1ccccc1)Nc1ncn[nH]1	none
COc1cccc(Cn2ccn(Cc3ccccc3)c(=O)c2=O)c1	none
COCc1nnc(NC(=O)c2ccccc2Cl)s1	none
Cc1ccc(OCCCN2CCNCC2)c(Br)c1	MITF primary 69 | MITF inh conf inactive | AS interf ctr inactive
COc1cc(C)ccc1OCCOCCN1CC(C)OC(C)C1 (stereo not given)	MITF primary 56.5 | MITF inh conf inactive | AS interf ctr inactive
CC(C)NC(=O)Cn1c(SCC(=O)N2CC(=O)Nc3ccccc32)nc2ccccc21	none
COc1cccc(C(=O)NC(=S)Nc2ccc(-c3nc4ncccc4o3)cc2)c1	none
CCOc1ccc(CN2CCN(Cc3ccc(CC)cc3)CC2)cc1	MITF primary 75 | MITF inh conf inactive | AS interf ctr inactive
CN1CC[C@H](Oc2ccc(C(=O)Nc3ccc4[nH]ncc4c3)cn2)C1	none
O=C(COC(=O)c1ccco1)c1ccc2ccccc2c1	MITF primary 92.3 | MITF inh conf inactive | AS interf ctr inactive
Cn1c(SCc2cc(=O)n3c(n2)sc2ccccc23)nnc1C(F)(F)F	MITF primary 60.3 | MITF inh conf 78.5 | AlphaScreen DR inactive | AS interf ctr inactive
CCOc1ccc(CN2CCN(S(C)(=O)=O)CC2)cc1	MITF primary 66 | MITF inh conf inactive | AS interf ctr inactive
Cc1cnc(Nc2ccc(-n3ccnc3)cc2)nc1N	none
CCN1CCC(Oc2ccc(-c3ccc(C#N)cc3)cc2)CC1	none
CCOC(=O)c1c(CN2CCC(C)CC2)n(-c2ccccc2)c2cc(Br)c(OC(C)=O)cc12	none
CCCCOC(=O)c1cccc(NC(=O)COc2cc(C)cc(C)c2)c1	none
CCOc1cc(CN2CCN(Cc3ccccc3Cl)CC2)ccc1OC	MITF primary 67 | MITF inh conf inactive | AS interf ctr inactive
CC(C)c1ccc2nc(SCC(=O)NCC3CCCO3)c(C#N)cc2c1 (stereo not given)	MITF primary 66 | MITF inh conf inactive | AS interf ctr inactive
COc1cccc(NC(=O)CSc2nc3c(sc(=S)n3-c3ccccc3C)c(=O)n2-c2ccc(F)cc2)c1	none
Cc1ccccc1OCC(O)Cn1c(C)nc2ccccc21 (stereo not given)	none
CCc1ccc(NC(=O)c2ccc(F)c(S(=O)(=O)N(CC)Cc3ccccc3)c2)cc1	none
O=[N+]([O-])c1ccc(CN2CCN(c3ncccn3)CC2)o1	MITF primary 58 | MITF inh conf inactive | AS interf ctr inactive
COc1cccc(/C=N/Nc2nnc(C)n2N)c1O	none
CC1(C)CC(=O)C2=C(C1)OC1(O)C[C@H]2C2CO[C@@H]1O2	none
COc1ccc(N2C(=O)C(O)=C(C(=O)OC(C)(C)C)C2c2ccccc2)cc1 (stereo not given)	none
CC1=NN(c2ccc(C(=O)O)c(N)c2)C(=O)C1	MITF primary 68 | MITF inh conf 54 | AlphaScreen DR inactive | AS interf ctr inactive
O=C1NC(=S)S/C1=C\c1ccc2c(c1)OCO2	none
Cc1cc(Cl)cc(C)c1OCCOCCNC(C)C	MITF primary 51 | MITF inh conf inactive | AS interf ctr inactive
COc1cc(NC(=O)c2cccc(-c3ccc4[nH]ccc4c3)n2)cc(OC)c1OC	none
C=CCNC(=O)Cn1nc(-c2ccccc2OC)ccc1=O	MITF primary 71.8 | MITF inh conf inactive | AS interf ctr inactive
COC(=O)C(NC(=O)C(F)(F)F)c1ccc(O)cc1 (stereo not given)	none
CCn1c2ccccc2c2cc(CN(C)CCc3ccccn3)ccc21	MITF primary 74 | MITF inh conf inactive | AS interf ctr inactive
CCc1n[nH]c(=S)n1N=C1CCC(C)CC1 (stereo not given)	MITF primary 59 | MITF inh conf inactive | AS interf ctr inactive
C=CCc1cc(Cl)ccc1OCCCN1CCN(CC)CC1	MITF primary 81 | MITF inh conf inactive | AS interf ctr inactive
O=C(Nc1ccc(Oc2ccccc2)cc1)c1cnc(-c2cccs2)s1	MITF primary 53.4 | MITF inh conf inactive | AS interf ctr inactive
FC(F)(F)c1ccc(CN2CCSCC2)cc1	MITF primary 58.0 | MITF inh conf inactive | AS interf ctr inactive
O=c1c2ccccc2nc(-c2ccc(F)cc2)n1NCc1ccc(Br)s1	none
Cc1nc2sccn2c1-c1csc(Nc2ccc(O)cc2)n1	none
CC(C)C[C@H]1NC(=O)[C@H]2CN(C(=O)NC3CCCCC3)CCN2C1=O	MITF primary 74 | MITF inh conf 41 | AlphaScreen DR inactive | AS interf ctr inactive
O=S(=O)(c1ccc(F)cc1)N1CCN(Cc2cccc3ccccc23)CC1	MITF primary 82 | MITF inh conf inactive | AS interf ctr inactive
c1ccc(-c2ccc(OCCN3CCNCC3)cc2)cc1	MITF primary 56 | MITF inh conf inactive | AS interf ctr inactive

High-throughput results from PubChem BioAssay.
